Most compounds without a hit are left out; they make up all but 2.2% or so of the library.
VACV Venus inh – inhibitors of vaccinia virus (Venus reporter). 330,000 compounds, 0.46% hits. Potency, µM (titrated, usually from 36.5 µM), inactives show at the top dose activity change, negative = inhibition, hits mostly inhibitors. AID 720580. Vaccinia virus Venus reporter expression, fluorescence; calls by dose curve; tested in A549 cells; note: nearly all actives have a fitted effect of over 30% in size
Vaccinia mCherry – vaccinia inhibition (mCherry reporter); Vaccinia virus mCherry reporter infection, fluorescence; Potency, µM (doses to about 36.5 µM), for inactives: at the highest dose activity change, negative = inhibition, actives largely listed as inhibitors; 310,000 compounds, 0.63% hits; AID 720579; calls by dose curve; tested in A549 cells; note: nearly all actives have a fitted effect of over 35% in size
FBPA Giardia inh – inhibitors of Giardia lamblia fructose-1,6-bisphosphate aldolase; purified Giardia FBPA; A8B2U2; Potency, µM (doses to about 59.6 µM), without a hit: at the highest dose activity, negative = inhibition, most hits filed as inhibitors; 290,000 compounds, 0.71% hits; active = well fitted inhibition curve with a large enough effect; inconclusive = small, poorly fitted or top-dose-only effect, or effect the other way; note: nearly all actives have a fitted effect of over 55% in size
Target sequence (A8B2U2 whole entry, looked up): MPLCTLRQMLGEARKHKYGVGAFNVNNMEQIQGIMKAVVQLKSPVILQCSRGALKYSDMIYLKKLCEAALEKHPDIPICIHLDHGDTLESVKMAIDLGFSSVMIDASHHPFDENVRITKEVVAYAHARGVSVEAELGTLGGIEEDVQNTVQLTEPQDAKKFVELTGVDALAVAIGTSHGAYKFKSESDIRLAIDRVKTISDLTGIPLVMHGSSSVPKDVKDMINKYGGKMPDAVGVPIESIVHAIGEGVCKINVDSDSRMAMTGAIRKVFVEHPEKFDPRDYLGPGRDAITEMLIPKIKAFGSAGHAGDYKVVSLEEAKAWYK
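Giardia FBPA (40 nM reagent) was preincubated 10 min at RT with compound (up to 57.5 uM final), then substrate plus GAPDH/TPI/NAD/arsenate coupling system with diaphorase/resazurin was added; resorufin fluorescence (525/598 nm) was read after 20 min.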
FMDV inh – blocks foot and mouth disease virus. FMDV antiviral cell-based qHTS. Potency, µM (highest dose often 57.9 µM), without a hit: top-dose activity change, negative = inhibition, usual class: inhibitors. 410,000 compounds, 1.2% hits. AID 1159524; calls by dose curve; tested in HEK293T cells; note: read-out not given here; nearly all actives have a fitted effect of over 45% in size
An asterisk follows results filed as active; i = inactive; u = inconclusive; x = no result given; [ ] = another dose, or the depositor's remark. % is set by controls: 0 for no effect and ±100 for the full control effect; potency is the fitted concentration of half-maximal effect.

SMILES	VACV Venus inh	Vaccinia mCherry	FBPA Giardia inh	FMDV inh
Cc1cccc(NC(=O)C2CCN(S(=O)(=O)c3ccc4ccccc4c3)CC2)n1	-13.2%	-26.5%	x	25.1µM*
NC(Cc1ccc(C(F)(F)F)cc1)c1csc(NC(=O)NCCc2ccccc2)n1 (stereo not drawn)	11.2µM*	u	x	u
Cc1ccc(S(=O)(=O)N(C)C)cc1NC(=O)C(C)N(C)Cc1sccc1C (stereo not drawn)	u	u	x	15.8µM*
CC1OC(OC2C=C3CCC4C(CCC5(C)C(c6ccc(=O)oc6)CCC45O)C3(C)CC2)C(O)C(OC2OC(CO)C(O)C(O)C2O)C1O (stereo not drawn)	0.0032µM*	0.282µM*	x	u
O=c1ncccn1[C@@H]1O[C@H](CO)[C@@H](O)[C@H]1O	x	x	-0.1%	x
O=C(NNC(=O)c1ccccc1O)c1ccc(-c2ccc([N+](=O)[O-])cc2)o1	u	10µM*	x	-11.3%
Cc1cc(C(=O)NCc2nc(-c3cccc(NC(=O)c4cc(C)oc4C)c3)oc2C)nc(C)n1	2.8%	-15.6%	x	-20.6%
CN(CC1CCCO1)S(=O)(=O)c1ccc(C(=O)Nc2ccccc2F)cc1 (stereo not drawn)	-16.5%	-12.2%	x	11.9%
CC1CN(CC(=O)NCC2(N3CCOCC3)CCCC2)Cc2cc(Cl)ccc2O1 (stereo not drawn)	-11.5%	-7.8%	x	-3.8%
Cc1cc(C)cc(N2C(=O)NC(=O)/C(=C\c3cc(C)n(C)c3C)C2=O)c1	-1.0%	-3.8%	-1.1%	-18.3%
CN(C(=O)COC(=O)/C=C/c1cccc([N+](=O)[O-])c1)C1CCS(=O)(=O)C1 (stereo not drawn)	2.82µM*	1.78µM*	2.2%	-12.8%
CCCOc1ccc(C(=O)Nc2ccc(S(=O)(=O)NC3=NCCCCC3)cc2)cc1	u	8.91µM*	x	-26.1%
Cc1cccn2c(=O)c(/C=C(\C#N)C(=O)NC3CCS(=O)(=O)C3)c(Oc3ccc(F)cc3)nc12 (stereo not drawn)	-10.3%	-6.1%	-8.6%	28.2µM*
CCCCOC(=O)/C=C\C(=O)NC(N)=O	-3.9%	u	-14.5%	28.2µM*
CC(NC(=O)CCC(=O)Nc1ccccc1O)c1ccccc1 (stereo not drawn)	-17.0%[7.34 µM]	-3.6%[7.34 µM]	x	-2.1%
Cn1ncc2c(O/N=C(\N)c3ccc(C(F)(F)F)cc3)ncnc21	x	x	2.6%	22.4µM*
C=C1C(=O)[C@@]23[C@H](O)C[C@@H]4C(C)(C)CC[C@H](O)[C@@]4(C)[C@@H]2CC[C@@H]1[C@H]3O	2.51µM*	u	-3.4%	u
O=C(CCN1C(=O)/C(=C\c2ccccc2F)SC1=S)N1CCOCC1	12.6µM*	u	x	-18.6%
C/C(=N\NC(N)=S)C12CC3CC(CC(C3)C1)C2	8.91µM*	11.2µM*	-4.0%	x
COc1ccc(CN2[C@@H](CC(C)=O)c3ccc(/C=C/C(C)=O)cc3S2(=O)=O)cc1	-12.6%	-9.7%	x	31.6µM*
O=C1[C@H](Cc2ccccc2)NC/C=C\C[C@H](c2ccco2)N1Cc1ccccc1	-15.0%	0.0%	x	x
COc1cccc(CCn2c(N)cc(=O)[nH]c2=S)c1OC	-5.6%	-7.7%	x	x
COc1ccc(CN2C(=O)N(c3ccccc3)C(=O)C2c2ccccc2)cc1COc1ccc(NC(C)=O)cc1 (stereo not drawn)	-16.5%	-23.5%	x	x
CCOc1ccc2nc(NC(=O)c3ccc(OCC4CCCO4)cc3)sc2c1 (stereo not drawn)	-11.4%	-4.5%	-4.7%	17.8µM*
COC(=O)c1ccccc1NC1=C/C(=N\S(=O)(=O)c2ccc(C(=O)O)cc2)c2ccccc2C1=O	u	25.1µM*	1µM*	u
SMILES	VACV Venus inh	Vaccinia mCherry	FBPA Giardia inh	FMDV inh
CCn1c2ccccc2c2cc(NC(=O)COC(=O)c3ccccc3O)ccc21	2.3%	-1.6%	0.6%	-0.8%
O=c1oc2ccccc2cc1-c1ccc(O)cc1	-18.2%	-0.2%	-3.6%	25.1%
CC[C@H](C)[C@H]1O[C@]2(C=C[C@@H]1C)C[C@@H]1C[C@@H](C/C=C(\C)[C@@H](O[C@H]3C[C@H](OC)[C@@H](O[C@H]4C[C@H](OC)[C@@H](O)[C@H](C)O4)[C@H](C)O3)[C@@H](C)/C=C/C=C3\CO[C@@H]4[C@H](O)C(C)=C[C@@H](C(=O)O1)[C@]34O)O2	-13.6%	-21.2%	x	0.0%
O=c1cc(-c2ccccc2)oc2c(O)c(O)ccc12	u	u	7.92µM*	-7.2%
CCOc1ccc(Cl)cc1/C=C1/C(=O)ON=C1C	-2.2%	i	-2.7%	39.8µM*
Clc1ccccc1-c1nnc(SCc2nc(-c3ccccc3)no2)n1-c1ccccc1	-16.1%	-20.7%	x	25.1µM*
CCCCCCCC/C=C\CCCCCCCC(=O)N[C@H](CO)Cc1ccc(O)cc1	x	x	-16.2%	x
C/C1=C\[C@@H](O)C(C(C)C)C(OC(=O)c2ccc(O)cc2)C/C(C)=C/CC1 (stereo partly drawn)	x	x	-7.0%	x
Cc1ccccc1NC(=O)CN1C(=O)NC2(CCc3ccccc32)C1=O (stereo not drawn)	x	x	x	-6.2%
COc1cccc(N2C(=O)NC(=O)/C(=C/c3ccc4c5c(cccc35)CC4)C2=O)c1	x	x	-27.5%	x
COc1ccc(-c2oc3cc(O)c(OC)c(O)c3c(=O)c2OC)cc1	-16.8%	-23.3%	-0.4%	44.1%
Cc1[nH]c2c(F)cccc2c1CC(=O)NCCN1Cc2ccccc2OC(C)C1 (stereo not drawn)	-11.9%	-11.1%	x	8.6%
CC(=O)NC(c1cccc([N+](=O)[O-])c1)c1c(OC(C)=O)ccc2ccccc12 (stereo not drawn)	-23.0%	-14.1%	x	-21.2%
Cc1c(C(=O)c2no[n+]([O-])c2C(=O)c2cnn(C)c2C)cnn1C	-12.9%	-16.0%[1.46 µM]	u	39.8µM*
COc1cccc(C(=O)C(C#N)=C(SC)SC)c1	x	x	0.2%	28.2µM*
CCC(CO)Oc1cc(NCc2ccc(C(C)(C)C)cc2)c2ncn(C(C)C)c2c1 (stereo not drawn)	u	12.6µM*	x	-20.5%
Clc1ccc(-c2nnc(Sc3nc4ccccc4o3)c3ccccc23)cc1	u	14.1µM*	u	x
COc1ccc2c(c1)c(C(C)=O)c(C)n2CCc1ccc(OC)c(OC)c1	x	x	-6.9%	u
Cc1ccnc(NC(=O)CCC(=O)c2cccs2)c1	-3.2%	-8.3%	x	14.1µM*
COC(=O)c1cc(C(=O)N2CCN(c3cccc(C)c3C)CC2)cc([N+](=O)[O-])c1	-24.2%	u	-4.8%	-29.2%
COc1cccc(C(=O)C(CCC#N)c2ccccc2)c1 (stereo not drawn)	-11.0%	i	x	u
O=[N+]([O-])c1cccnc1S(=O)(=O)c1ccccc1	-6.3%	-20.4%	4.4%	22.4µM*
C[C@@H](CN(C)C[C@H]1C(=O)O[C@@H]2C[C@@]3(C)CCC[C@]4(CO4)C3CC21)[C@H](O)c1ccccc1 (stereo partly drawn)	x	x	3.4%	-8.1%
COc1ccc(-c2csc(NC(=O)c3c(C)noc3C)n2)cc1F	-20.3%	i	x	39.8µM*
COCCNC(=O)c1cccc(Nc2nc3ccccc3n3nnnc23)c1	-16.6%	-19.1%	x	-12.4%
O=C(CCl)Nc1cccc(S(=O)(=O)N2CCCCCC2)c1	u	u	3.1%	25.1µM*
CNC(=O)OCc1nc(SSC(C)(C)C)n(C)c1COC(=O)NC	u	-23.6%	x	35.5µM*
CCn1nnnc1Sc1nc(C)nc2scc(-c3ccccc3)c12	-17.3%	-12.3%	x	x
O=C1c2ccccc2C(=O)N1Nc1ccccc1	16.6%	-8.6%	8.3%	0.0%
C/C(=N\NC(=O)c1ccccc1NC(=O)c1ccc(Cl)cc1)c1ccncc1	1.7%	i	-10.2%	3.16µM*

High-throughput results: PubChem, National Center for Advancing Translational Sciences (NCATS)
